PubChem BioAssay (NCI)
This is part of a sample that, as a whole, favours compounds with a hit. Of some 79,000 tested, about 15% had one in any assay. Activity calls are given as the source filed them. Cut-off read from the data, not from the text of the source: active = growth inhibition above about 70%; inactive = the rest. Where a SMILES comes first, the peptide text is derived from it. The star is where a group is joined. Bz = O=C(c1ccccc1)*; Bn = c1ccc(C*)cc1; βAla = NCCC(=O)O

How the values were obtained:
[1] = NCI Yeast Anticancer Drug Screen. Data for the rad50 strain (AID 155);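 note: 0% = growth of vehicle-only cultures of the same strain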; conditions: S. cerevisiae rad50 strain growth inhibition; at 50.0 µM; hits give high values
Procedure, shortened: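 Yeast carrying a defined DNA repair defect were exposed to test compounds, and growth was compared with vehicle-treated controls to give percent inhibition.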

[2] = NCI Yeast Anticancer Drug Screen. Data for the mec2-1 strain (AID 157); conditions: S. cerevisiae mec2-1 strain, at 50.0 µM, hits give high values
Procedure, shortened: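 Vehicle-treated cultures served as reference for growth inhibition of compound-exposed mec2-1 yeast.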

[3] = NCI Yeast Anticancer Drug Screen. Data for the sgs1 mgt1 strain (AID 161);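 note: 0% = growth of cultures given vehicle only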; conditions: S. cerevisiae sgs1 mgt1 strain, at 50.0 µM, hits give high values
Procedure, shortened: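 Test agents were incubated with a DNA-repair-mutant yeast strain. Growth was then read and compared against vehicle-treated controls.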

[4] = NCI Yeast Anticancer Drug Screen. Data for the cln2 rad14 strain (AID 165);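 note: 0% = growth equal to vehicle treated cultures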; conditions: S. cerevisiae cln2 rad14 strain, at 50.0 µM, hits give high values
Procedure, shortened: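 Each compound was tested on cln2 rad14 yeast. Inhibition of growth was calculated against vehicle-exposed controls.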

[5] = NCI Yeast Anticancer Drug Screen. Data for the bub3 strain (AID 167); conditions: S. cerevisiae bub3 mutant strain, at 50.0 µM, hits give high values
Procedure, shortened: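 Compounds were applied to a genetically altered yeast strain carrying a cell-cycle control defect. Growth inhibition was scored against vehicle-treated controls.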

[6] = NCI Yeast Anticancer Drug Screen. Data for the mlh1 rad18 strain (AID 175); conditions: S. cerevisiae mlh1 rad18 strain growth inhibition; at 50.0 µM; hits give high values
Procedure, shortened: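 Vehicle-treated cultures served as the reference for growth inhibition in a yeast strain carrying DNA damage repair alterations exposed to each compound.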

Measured: growth inhibition

Cn1c(=O)c2[nH]c(=S)n(C)c2n(C)c1=O
inactive: [1] 31.8% | [2] -8.35% | [3] -2% | [4] 11.2% | [5] -13.6% | [6] 15.5%

CCCC=NCCCC
inactive: [1] -17.1% | [2] -7.55% | [3] -35.6% | [4] -67% | [5] -30% | [6] -24.4%

O=C(Nc1cc(Cl)c(Cl)cc1Cl)OCc1ccc2c(c1)OCO2
inactive: [1] -12.1% | [2] -32.3% | [3] -14.4% | [4] 6.25% | [5] -25.2% | [6] -14.6%

CCOc1cc[n+]([O-])cc1C
inactive: [1] -15.7% | [2] -9.6% | [3] 1.45% | [4] -8.2% | [5] -3.75% | [6] 13.1%

COC(=O)C(CSCc1ccccc1)NC(=O)C(CSCc1ccccc1)NC(=O)CCNC(=O)c1ccccc1 (configuration not stated) ({Bz-βAla}-Cys(Bn)-Cys(Bn)-OMe; configuration not given here)
inactive: [1] 13.9% | [2] -5.05% | [3] 2.1% | [4] 30.1% | [5] -0.9% | [6] 9.05%

CC(=O)N(C)c1ccc(O)cc1
inactive: [1] 14.6% | [2] -16.1% | [3] -16.1% | [4] -18.6% | [5] -8.9% | [6] 9.2%

Cc1cc(=O)[nH]c(-n2[nH]c(C)c(CCO)c2=O)n1
inactive: [1] -13.3% | [2] -17.2% | [3] 14.8% | [4] 19.9% | [5] -5.9% | [6] 18.4%

CCOC(=O)CSc1ccnc(=O)[nH]1
inactive: [1] -9.25% | [2] -8.9% | [3] -5.35% | [4] 0.1% | [5] -16% | [6] -31.8%

CNc1ncnc2n[nH]nc12
inactive: [1] -10.7% | [2] -0.35% | [3] -12.1% | [4] -23% | [5] -11.6% | [6] 3.45%

Fc1ccc2c(c1)CC(CBr)O2 (configuration not stated)
inactive: [1] -14.2% | [2] -8.5% | [3] -4.5% | [4] -23.9% | [5] -1.95% | [6] 2.8%

CC(=O)Nc1cc2[nH]c(=O)c3cc(Cl)ccc3c2cc1[N+](=O)[O-]
inactive: [1] 28.8% | [2] 36.1% | [3] 1.65% | [4] 27.1% | [5] 23.6% | [6] 57.8%

O=c1[nH]c(=O)n(C2CC(O)C(CO)O2)cc1Cl (configuration not stated)
inactive: [1] 0.75% | [2] -11.1% | [3] 2.9% | [4] 11.8% | [5] 1.45% | [6] 2.25%

COc1cc(C)c2c(c1)C=C[C@@H]1[C@@H]2CC[C@]2(C)C(=O)CC[C@@H]12
inactive: [1] -10.1% | [2] 3.3% | [3] -2.55% | [4] -48.2% | [5] -0.05% | [6] -3.1%

CCC1(COC(NC(=O)c2ccccc2)(C(F)(F)F)C(F)(F)F)COC1
inactive: [1] -14.2% | [2] -1.9% | [3] -32.2% | [4] 14.1% | [5] -24.2% | [6] 7.05%

CC(=O)CC(=O)Nc1cc(C(F)(F)F)ccc1Cl
inactive: [1] 15.4% | [2] -25.6% | [3] -19.1% | [4] -0.3% | [5] -6.25% | [6] 3.05%

CCCCN(CCCC)CC(=O)NC(N)=O
inactive: [1] 4.6% | [2] 0.9% | [3] -6.95% | [4] -2.8% | [5] 10.3% | [6] -6.8%

CCOC(=O)/N=c1/nc2ccn(C)c2c(NC(=O)OCC)s1
inactive: [1] 15.1% | [2] -3.5% | [3] -5% | [4] 11% | [5] 7.9% | [6] -15.8%

Cc1ccc(S(=O)(=O)N(Cc2cccc([N+](=O)[O-])c2)c2ccc(C(=O)O)cc2)cc1
inactive: [1] 8.45% | [2] 4.55% | [3] 0.8% | [4] -12.7% | [5] 5.95% | [6] 21.1%

CCc1cccc(CC)c1N=C(NC(=O)c1ccc(Br)cc1)SC
inactive: [1] -17.6% | [2] -16.5% | [3] -4.7% | [4] -6.75% | [5] -17.1% | [6] -5.65%

CC(=O)CC(=O)Nc1ccc(C)c(C)c1
inactive: [1] -4.6% | [2] 2.15% | [3] 10% | [4] 7.95% | [5] 40% | [6] 12.5%

COC(=O)c1cc([N+](=O)[O-])c(Br)s1
active: [1] 99.3% | [2] 99.6% | [3] 99.6% | [4] 99.5% | [5] 99.3% | [6] 99.3%

NC(=S)N/N=C/c1cccc(CC(O)(C(F)(F)F)C(F)(F)F)n1
inactive: [1] 2.6% | [2] 7.1% | [3] 3.7% | [4] -28.4% | [5] -2.1% | [6] 24%

CC1CN(C(C)(C)C)CO1 (configuration not stated)
inactive: [1] -0.3% | [2] -10.4% | [3] -18.6% | [4] 8.3% | [5] -26.5% | [6] -25.6%

COc1cccc2c1C(=N)c1c(O)c3c(c(O)c1C2=O)C[C@@](O)(C(C)=O)C[C@@H]3OC1CC(N)C(O)C(C)O1 (some centres not stated)
inactive: [1] 42.5% | [2] -26.1% | [3] -11.7% | [4] 34.2% | [5] -4.35% | [6] 13.9%

CO/C(=N\N=C\c1ccc(OC)c(OC)c1)c1ccncc1
inactive: [1] -21.6% | [2] -37.9% | [3] -12.9% | [4] -7.75% | [5] -28.6% | [6] -40%

COC(C)CCOC(=O)c1ccccc1 (configuration not stated)
inactive: [1] -33% | [2] -17.6% | [3] -14.2% | [4] -29.7% | [5] -29.9% | [6] -31.2%

CC(=N/Nc1ccc([N+](=O)[O-])cc1[N+](=O)[O-])/C(C)=C/C1C=CCCC1(C)C (configuration not stated)
inactive: [1] 21.2% | [2] -2.75% | [3] 8.5% | [4] 3% | [5] 16.1% | [6] 6.65%

Nc1cc(C(F)(F)F)ccc1[N+](=O)[O-]
inactive: [1] 14.2% | [2] -10.2% | [3] 8% | [4] -7.25% | [5] 8.85% | [6] 22.4%

O=C(Nc1ccc(I)cc1)c1ccc([N+](=O)[O-])cc1
inactive: [1] 2.3% | [2] -11.1% | [3] -5.05% | [4] -8.2% | [5] 0.35% | [6] -4.5%

COCCCNc1ccc([N+](=O)[O-])cn1
inactive: [1] -21.4% | [2] -40.6% | [3] -20.4% | [4] 2.2% | [5] -13% | [6] -14.4%

CCOC(=O)NC(=Cc1ccccn1)c1ccc(Cl)cc1 (mixture of isomers)
inactive: [1] 7.7% | [2] -3.1% | [3] -8.35% | [4] -0.7% | [5] 4.25% | [6] 28.6%

CC(CC(C(=O)Nc1ccccc1)(c1ccccc1)c1ccccc1)N(C)C (configuration not stated)
inactive: [1] -0.2% | [2] -18.2% | [3] 3.55% | [4] -2.15% | [5] -5.1% | [6] 6.2%

CC(C1=CC=C2[C@@H]3CCC4CC(N(C)C)CC[C@]4(C)C3CC[C@]12C)N(C)C=O (some centres not stated)
inactive: [1] 6.8% | [2] 8.6% | [3] -16.2% | [4] 6.35% | [5] 4.45% | [6] 1.65%

Fc1ccc(NC(=S)Nc2ccccn2)cc1
inactive: [1] 4.05% | [2] -6.4% | [3] -4.25% | [4] -59.5% | [5] 6.05% | [6] 19.9%

CCCCOC(=O)C1(C(=O)OCCCC)CC1
inactive: [1] 14.8% | [2] -7.6% | [3] 1.3% | [4] 1.6% | [5] -3.75% | [6] 3.55%

Cn1c(=O)oc2cc(C(=O)CSC(=S)N3CCCCCC3)ccc21
inactive: [1] -18.3% | [2] -33.1% | [3] -17.6% | [4] -14.8% | [5] -4.8% | [6] -7.6%

CN(Cc1cnc2nc(N)nc(N)c2n1)c1ccc(C(=O)NC(CCC(=O)NC(CCC(=O)NC(CCC(=O)NC(CCC(=O)O)C(=O)O)C(=O)O)C(=O)O)C(=O)O)cc1 (configuration not stated)
inactive: [1] 42.8% | [2] -19.8% | [3] -35.9% | [4] -26.1% | [5] -41.6% | [6] -12.5%
